# Results filed as inconclusive are left out. Activity calls are given as the source filed them. Rule for the calls: active = hit-call score of the fitted dose curve at least 0.9, where 1 is the maximum; inconclusive = response in the unintended direction; inactive = score below 0.9.
# Target: Estrogen-related receptor gamma (Homo sapiens) (UniProt P62508)
# Experiment: ATG_ERRg_TRANS: Attagene TRANS-FACTORIAL HepG2 Assay for human Estrogen-Related Receptor gamma (ERRg) (AID 2282977);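 note: hits increase reporter signal over DMSO so potencies reflect activators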
# Details: HepG2 Attagene TRANS reporter, ERRg transactivation
# Description: ATG_TRANS is a cell-based, multiplexed-readout assay that uses HepG2, a human liver cell line, with measurements taken at 24 hours after chemical dosing in a 24-well plate.ATG_ERRg_TRANS is one of 30 assay component(s) measured or calculated from the ATG_TRANS assay. It is designed to make measurements of mRNA induction, a form of inducible reporter, as detected with fluorescence intensity signals by Reverse transcription polymerase chain reaction (RT-PCR) and Capillary electrophoresis technology.Data from the assay component ATG_ERRg_TRANS was analyzed into 1 assay endpoint. This assay endpoint, ATG_ERRg_TRANS, was analyzed in the positive analysis fitting direction relative to DMSO as the negative control and baseline of activity. Using a type of inducible reporter, measures of mRNA for gain-of-signal activity can be used to understand the reporter gene at the transcription factor-level as they relate to the gene ESRRG. Furthermore, this assay endpoint can be referred to as a primary readout, because this assay has produced multiple assay endpoints where this one serves a reporter gene function. To generalize the intended target to other relatable targets, this assay endpoint is annotated to the nuclear receptor intended target family, where the subfamily is steroidal.
# Human liver HepG2 cells are transiently transfected with multiple reporter transcription units (MRTUs) in 6-well plates using FuGene 6 reagent (Roche; 3 ml FuGene/1 mg DNA). The MRTU constructs are regulated by a cis-regulating element (promoter). […] A major difference between the CIS and TRANS system is that in CIS activities of endogenous TFs are measured, whereas the TRANS assay evaluates changes in activities of exogenous, chimeric NR-Gal4 proteins. […] At the end of 24 hour incubation, total RNA was isolated using TriZol reagent (Invitrogen). The isolated RNA is then reverse-transcribed using oligo(dT) primer and Mo-MLV reverse transcriptase (Invitrogen) with DNAse I (Ambion) treatment for 30 min. The one-tenth of the produced cDNA was amplified by PCR using Taq DNA polymerase (Invitrogen) and two reporter sequence-specific primers. The PCR products were fluorescently labeled by primer extension with 6-arboxyfluorescein (6-FAM) 5'-labeled reporter sequence-specific primer (2 min at 95 C, 20 s at 68 C and 10 min at 72 C) and these products were digested with 5U of HpaI (New England Biolabs) for 2h at 37 C. The fragments were purified using Qiaquick PCR columns (Qiagen), analyzed on an ABI 3130xL genetic analyzer (Applied Biosystems) with peak positions identified by using a set of X-rhodamine (ROX)-labeled MapMarker1000 molecular weight standards (BioVentures). The raw capillary electrophoresis data was processed using Attagraph software (Attagene).
# Sequence of Estrogen-related receptor gamma (Homo sapiens) (P62508 whole entry, looked up): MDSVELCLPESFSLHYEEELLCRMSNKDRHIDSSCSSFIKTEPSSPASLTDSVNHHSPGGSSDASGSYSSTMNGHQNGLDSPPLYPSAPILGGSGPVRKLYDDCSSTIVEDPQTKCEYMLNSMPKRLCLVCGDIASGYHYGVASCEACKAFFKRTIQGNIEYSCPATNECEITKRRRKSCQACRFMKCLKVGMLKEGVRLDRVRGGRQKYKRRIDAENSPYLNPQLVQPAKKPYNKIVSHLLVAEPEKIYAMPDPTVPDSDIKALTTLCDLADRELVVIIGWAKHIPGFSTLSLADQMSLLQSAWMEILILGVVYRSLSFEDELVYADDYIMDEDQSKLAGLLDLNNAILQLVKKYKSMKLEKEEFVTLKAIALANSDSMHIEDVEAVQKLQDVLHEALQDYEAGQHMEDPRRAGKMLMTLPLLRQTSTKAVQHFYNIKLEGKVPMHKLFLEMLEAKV
row,SMILES,outcome
1,CCCCOCN(C(=O)CCl)c1c(CC)cccc1CC,inactive
2,COc1ccc(-c2ccccc2)cc1NNC(=O)OC(C)C,inactive
3,CC(C)N1C(=O)N(c2ccccc2)CSC1=NC(C)(C)C,inactive
4,C=CCOC(=O)C(C)(C)OC(=O)c1cc(-n2c(=O)cc(C(F)(F)F)n(C)c2=O)ccc1Cl,inactive
5,CC(C)N1C(=O)c2ccccc2NS1(=O)=O,inactive
6,Cc1cc(C)nc(Nc2ccccc2)n1,inactive
7,COP(=S)(OC)SCn1nnc2ccccc2c1=O,inactive
8,O=C(Nc1ccccc1-c1ccc(Cl)cc1)c1cccnc1Cl,inactive
9,COP(=S)(OC)Oc1ccc([N+](=O)[O-])c(C)c1,inactive
10,CCNC(=O)NC(=O)C(C#N)=NOC,inactive
11,N#CN=C1SCCN1Cc1ccc(Cl)nc1,inactive
12,COC(=O)c1c(C(F)F)nc(C(F)(F)F)c(C2=NCCS2)c1CC(C)C,inactive
13,CCOC(=O)C(C)OC(=O)c1cc(Oc2ccc(C(F)(F)F)cc2Cl)ccc1[N+](=O)[O-] (configuration not stated),inactive
14,N#Cc1c(Cl)cccc1Cl,inactive
15,O=C1C2CC=CCC2C(=O)N1SC(Cl)(Cl)Cl (configuration not stated),inactive
16,COP(=O)(OC)O/C(C)=C/C(=O)N(C)C,inactive

row,SMILES,outcome
1,N#Cc1c[nH]cc1-c1cccc2c1OC(F)(F)O2,inactive
2,COc1cc(OC)nc(NC(=O)NS(=O)(=O)c2ncccc2OCC(F)(F)F)n1,inactive
3,CC(C)NC(=O)N1CC(=O)N(c2cc(Cl)cc(Cl)c2)C1=O,inactive
4,CCCCC(C#N)(Cn1cncn1)c1ccc(Cl)cc1 (configuration not stated),inactive
5,CC1(C)C(C(=O)OC(C#N)c2cccc(Oc3ccccc3)c2)C1(C)C (configuration not stated),inactive
6,CS(=O)(=O)c1cc(C(F)(F)F)ccc1C(=O)c1cnoc1C1CC1,inactive
7,CN=C=S,inactive
8,CCOc1cc(C(C)(C)C)ccc1C1COC(c2c(F)cccc2F)=N1 (configuration not stated),inactive
9,CCC(C)n1c(=O)[nH]c(C)c(Br)c1=O (configuration not stated),inactive
10,Nc1c(Cl)c(F)nc(OCC(=O)O)c1Cl,inactive
11,COC(=O)NS(=O)(=O)c1ccc(N)cc1,inactive
12,CCOc1nc(C(Cl)(Cl)Cl)ns1,inactive
13,COCC(=O)N(c1c(C)cccc1C)C(C)C(=O)OC (configuration not stated),inactive
14,CCCCC(O)(Cn1cncn1)c1ccc(Cl)cc1Cl (configuration not stated),inactive
15,CC(C)Oc1cccc(NC(=O)c2ccccc2C(F)(F)F)c1,inactive
16,COC(=O)N(C(=O)N1CO[C@@]2(C(=O)OC)Cc3cc(Cl)ccc3C2=N1)c1ccc(OC(F)(F)F)cc1,inactive
